According to the supplement of paper PMC10849652:
Targets with a hit are over-represented here; the source holds about 7,900 in all. About 0.6% of all pairs of compound and target were hits.

Assays:
Experiment in all cases: log2 fold change, soluble protein after heating vs DMSO (PISA); higher = thermal stabilisation; K562 cells, 10 uM, 30 min; active = over 0.2 and 3.5 SD of the protein, either way, in both replicates (recomputed)
[1] = compound: COC1=CC=C(C=C1)CN2C=CC3=C2C=C(C=C3)C(=O)NO
Method in brief: (§1)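 K562 cells at 2×10^6 cells/mL were exposed to 10 μM compound for 30 min, then aliquots were heated for 3 min across 48°C-58°C, pooled, and extracted in PBS containing 0.5% NP-40 at 4°C. The supernatant after 21,000xg for 90 min was taken as soluble protein and measured by TMTpro 16plex LC-MS/MS with channel sums equalised. Thermal stability is reported relative to control samples, with values from duplicates. Fold changes are given on a log2 scale.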

filanesib = compound: CON(C)C(=O)N1N=C(c2cc(F)ccc2F)S[C@@]1(CCCN)c1ccccc1 [filanesib]
Method in brief: as §1

zotarolimus = compound: CO[C@H]1C[C@@H]2CC[C@@H](C)[C@@](O)(O2)C(=O)C(=O)N2CCCC[C@H]2C(=O)O[C@H]([C@H](C)C[C@@H]2CC[C@H](n3cnnn3)[C@H](OC)C2)CC(=O)[C@H](C)/C=C(\C)[C@@H](O)[C@@H](OC)C(=O)[C@H](C)C[C@H](C)/C=C/C=C/C=C/1C [zotarolimus]
Method in brief: as §1

idasanutlin = compound: COc1cc(C(=O)O)ccc1NC(=O)[C@@H]1N[C@@H](CC(C)(C)C)[C@](C#N)(c2ccc(Cl)cc2F)[C@H]1c1cccc(Cl)c1F [idasanutlin]
Method in brief: as §1

alisertib = compound: COc1cc(Nc2ncc3c(n2)-c2ccc(Cl)cc2C(c2c(F)cccc2OC)=NC3)ccc1C(=O)O [alisertib]
Method in brief: as §1

[2] = compound: COc1cc2nc(-c3cc(F)ccc3O)nc(N[C@@H]3CNC[C@H]3C(C)(C)O)c2cc1OC
Method in brief: as §1

gefitinib = compound: COc1cc2ncnc(Nc3ccc(F)c(Cl)c3)c2cc1OCCCN1CCOCC1 [gefitinib]
Method in brief: as §1

[3] = compound: COc1cccc2cc(-c3nc([C@H]4CC[C@H](C(=O)O)CC4)n4ncnc(N)c34)[nH]c12
Method in brief: as §1

lapatinib = compound: CS(=O)(=O)CCNCc1ccc(-c2ccc3ncnc(Nc4ccc(OCc5cccc(F)c5)c(Cl)c4)c3c2)o1 [lapatinib]
Method in brief: as §1

pictilisib = compound: CS(=O)(=O)N1CCN(Cc2cc3nc(-c4cccc5[nH]ncc45)nc(N4CCOCC4)c3s2)CC1 [pictilisib]
Method in brief: as §1

[4] = compound: CS(=O)(=O)c1ccc(-c2cnc(N)c(C(=O)Nc3ccccc3)n2)cc1
Method in brief: as §1

crizotinib = compound: C[C@@H](Oc1cc(-c2cnn(C3CCNCC3)c2)cnc1N)c1c(Cl)ccc(F)c1Cl [crizotinib]
Method in brief: as §1

[5] = compound: C[C@@H]1COCCN1C2=NC(=NC(=C2)C3(CC3)S(=O)(=O)C)C4=C5C=CNC5=CC=C4
Method in brief: as §1

[6] = compound: C[C@H](C1=CC=C(C=C1)C(=O)NC2=C3C=CNC3=NC=C2)N
Method in brief: as §1

duvelisib = compound: C[C@H](Nc1ncnc2nc[nH]c12)c1cc2cccc(Cl)c2c(=O)n1-c1ccccc1 [duvelisib]
Method in brief: as §1

gandotinib = compound: Cc1cc(Nc2cc(CN3CCOCC3)c3nc(C)c(Cc4ccc(Cl)cc4F)n3n2)n[nH]1 [gandotinib]
Method in brief: as §1

tozasertib = compound: Cc1cc(Nc2cc(N3CCN(C)CC3)nc(Sc3ccc(NC(=O)C4CC4)cc3)n2)n[nH]1 [tozasertib]
Method in brief: as §1

[7] = compound: Cc1cc(SCc2sc(-c3ccc(C(F)(F)F)cc3)nc2C)ccc1OCC(=O)O
Method in brief: as §1

doramapimod = compound: Cc1ccc(-n2nc(C(C)(C)C)cc2NC(=O)Nc2ccc(OCCN3CCOCC3)c3ccccc23)cc1 [doramapimod]
Method in brief: as §1

ispinesib = compound: Cc1ccc(C(=O)N(CCCN)[C@@H](c2nc3cc(Cl)ccc3c(=O)n2Cc2ccccc2)C(C)C)cc1 [ispinesib]
Method in brief: as §1

Measured: log2 fold change

PHF5A (UniProt Q7RTV0)
Chain of UniProt Q7RTV0 (Q7RTV0 whole entry, looked up): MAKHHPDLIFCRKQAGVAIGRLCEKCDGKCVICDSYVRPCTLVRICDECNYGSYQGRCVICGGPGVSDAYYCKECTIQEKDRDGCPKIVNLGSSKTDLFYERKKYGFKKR
inactive: [1] 0.014 | filanesib 0.087 | zotarolimus -0.024 | idasanutlin 0.056 | alisertib -0.033 | [2] 0.067 | gefitinib 0.003 | [3] 0.026 | lapatinib -0.051 | pictilisib 0.071 | [4] 0.013 | crizotinib 0.074 | [5] -0.061 | [6] -0.072 | duvelisib 0 | gandotinib -0.009 | tozasertib 0.043 | [7] -0.031 | doramapimod -0.093 | ispinesib 0.094

PJA2 (UniProt O43164)
Chain of UniProt O43164 (O43164 whole entry, looked up): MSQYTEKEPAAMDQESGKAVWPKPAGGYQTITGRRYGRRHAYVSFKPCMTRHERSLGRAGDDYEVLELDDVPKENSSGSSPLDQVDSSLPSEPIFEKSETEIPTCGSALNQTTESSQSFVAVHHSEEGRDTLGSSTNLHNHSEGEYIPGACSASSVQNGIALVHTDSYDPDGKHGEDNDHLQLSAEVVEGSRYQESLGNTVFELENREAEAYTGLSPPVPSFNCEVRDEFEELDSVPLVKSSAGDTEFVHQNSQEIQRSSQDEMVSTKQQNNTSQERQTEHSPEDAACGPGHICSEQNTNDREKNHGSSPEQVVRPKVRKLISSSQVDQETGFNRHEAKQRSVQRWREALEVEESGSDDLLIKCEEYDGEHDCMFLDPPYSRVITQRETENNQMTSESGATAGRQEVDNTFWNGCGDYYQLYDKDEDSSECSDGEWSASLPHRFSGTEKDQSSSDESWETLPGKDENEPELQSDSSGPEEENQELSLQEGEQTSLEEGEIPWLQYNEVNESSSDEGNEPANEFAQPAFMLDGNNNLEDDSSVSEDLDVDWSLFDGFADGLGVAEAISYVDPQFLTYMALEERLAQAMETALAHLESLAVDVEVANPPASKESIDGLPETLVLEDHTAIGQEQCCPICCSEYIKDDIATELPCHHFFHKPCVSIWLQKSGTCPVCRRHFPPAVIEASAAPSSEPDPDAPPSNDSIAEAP
inactive: [1] -0.022 | filanesib 0.004 | zotarolimus -0.071 | idasanutlin 0.11 | alisertib -0.008 | [2] 0.024 | gefitinib -0.016 | [3] 0.001 | lapatinib -0.001 | pictilisib -0.049 | [4] 0.032 | crizotinib -0.042 | [5] -0.126 | [6] 0.091 | duvelisib -0.021 | gandotinib 0.097 | tozasertib -0.018 | [7] -0.118 | doramapimod 0.033 | ispinesib -0.098

PRKAA1 isoform 2 (UniProt Q13131)
Chain of UniProt Q13131 (Q13131 whole entry, looked up): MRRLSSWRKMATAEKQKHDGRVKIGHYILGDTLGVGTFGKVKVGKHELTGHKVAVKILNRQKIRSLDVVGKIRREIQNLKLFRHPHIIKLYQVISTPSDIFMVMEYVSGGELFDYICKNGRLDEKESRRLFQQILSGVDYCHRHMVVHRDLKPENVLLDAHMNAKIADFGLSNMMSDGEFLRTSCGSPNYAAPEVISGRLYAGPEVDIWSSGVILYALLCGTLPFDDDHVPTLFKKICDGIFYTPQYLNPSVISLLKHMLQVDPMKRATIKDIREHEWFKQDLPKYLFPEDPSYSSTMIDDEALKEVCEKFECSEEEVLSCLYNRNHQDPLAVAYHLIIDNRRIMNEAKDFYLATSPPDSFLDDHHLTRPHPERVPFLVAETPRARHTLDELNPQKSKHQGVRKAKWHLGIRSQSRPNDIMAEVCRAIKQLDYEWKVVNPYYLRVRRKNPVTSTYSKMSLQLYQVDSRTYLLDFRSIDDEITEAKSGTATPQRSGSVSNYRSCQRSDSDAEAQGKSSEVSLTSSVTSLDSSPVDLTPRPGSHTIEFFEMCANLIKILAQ
active: gandotinib -0.235
inactive: [1] 0.029 | filanesib -0.043 | zotarolimus -0.007 | idasanutlin 0.013 | alisertib -0.047 | [2] -0.014 | gefitinib 0.004 | [3] 0.016 | lapatinib -0.008 | pictilisib -0.03 | [4] 0 | crizotinib -0.156 | [5] -0.007 | [6] -0.011 | duvelisib 0.055 | tozasertib -0.044 | [7] -0.036 | doramapimod -0.019 | ispinesib -0.003

POLR1A (UniProt O95602)
inactive: [1] 0.248 | filanesib 0.075 | zotarolimus -0.05 | idasanutlin 0.063 | alisertib -0.076 | [2] -0.007 | gefitinib 0.037 | [3] -0.008 | lapatinib 0.069 | pictilisib 0.078 | [4] 0.076 | crizotinib -0.017 | [5] -0.116 | [6] 0.125 | duvelisib 0.111 | gandotinib -0.03 | tozasertib -0.145 | [7] 0.08 | doramapimod 0.141 | ispinesib -0.151

PHAX (UniProt Q9H814)
Chain of UniProt Q9H814 (Q9H814 whole entry, looked up): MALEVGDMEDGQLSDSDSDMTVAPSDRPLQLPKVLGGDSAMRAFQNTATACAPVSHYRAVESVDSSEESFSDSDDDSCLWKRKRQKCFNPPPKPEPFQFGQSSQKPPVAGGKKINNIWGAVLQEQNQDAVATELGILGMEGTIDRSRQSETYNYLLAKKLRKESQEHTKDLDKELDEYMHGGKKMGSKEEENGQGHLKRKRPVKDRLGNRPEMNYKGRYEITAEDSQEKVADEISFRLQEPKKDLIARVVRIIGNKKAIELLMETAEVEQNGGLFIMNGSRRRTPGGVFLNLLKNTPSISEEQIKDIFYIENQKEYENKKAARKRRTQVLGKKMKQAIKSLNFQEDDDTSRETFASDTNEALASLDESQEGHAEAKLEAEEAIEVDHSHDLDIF
inactive: [1] -0.01 | filanesib 0.045 | zotarolimus 0.004 | idasanutlin 0.018 | alisertib -0.057 | [2] -0.09 | gefitinib 0.007 | [3] 0.032 | lapatinib 0.039 | pictilisib 0.002 | [4] -0.034 | crizotinib 0.097 | [5] -0.036 | [6] -0.01 | duvelisib 0.07 | gandotinib 0.035 | tozasertib 0.082 | [7] -0.062 | doramapimod -0.016 | ispinesib 0.017

PEX13 (UniProt Q92968)
Chain of UniProt Q92968 (Q92968 whole entry, looked up): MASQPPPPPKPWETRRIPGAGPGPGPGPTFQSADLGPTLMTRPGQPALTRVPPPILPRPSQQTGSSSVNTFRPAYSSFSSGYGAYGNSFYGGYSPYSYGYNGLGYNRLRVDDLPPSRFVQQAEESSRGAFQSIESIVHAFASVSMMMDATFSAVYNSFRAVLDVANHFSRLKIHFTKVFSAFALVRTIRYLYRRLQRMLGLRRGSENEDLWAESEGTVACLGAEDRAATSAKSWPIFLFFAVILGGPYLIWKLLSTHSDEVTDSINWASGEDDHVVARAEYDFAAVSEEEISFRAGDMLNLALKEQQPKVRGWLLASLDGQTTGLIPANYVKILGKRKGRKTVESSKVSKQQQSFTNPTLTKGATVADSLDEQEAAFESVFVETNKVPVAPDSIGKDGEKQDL
inactive: [1] 0.028 | filanesib -0.072 | zotarolimus -0.129 | idasanutlin -0.019 | alisertib -0.037 | gefitinib -0.045 | [3] 0.115 | lapatinib -0.013 | pictilisib 0.009 | [4] -0.005 | crizotinib -0.146 | [5] 0.034 | [6] -0.047 | duvelisib 0.078 | gandotinib -0.143 | tozasertib -0.163 | [7] -0.016 | doramapimod 0.056 | ispinesib -0.026
active: [2] -0.318

PIR (UniProt O00625)
Chain of UniProt O00625 (O00625 whole entry, looked up): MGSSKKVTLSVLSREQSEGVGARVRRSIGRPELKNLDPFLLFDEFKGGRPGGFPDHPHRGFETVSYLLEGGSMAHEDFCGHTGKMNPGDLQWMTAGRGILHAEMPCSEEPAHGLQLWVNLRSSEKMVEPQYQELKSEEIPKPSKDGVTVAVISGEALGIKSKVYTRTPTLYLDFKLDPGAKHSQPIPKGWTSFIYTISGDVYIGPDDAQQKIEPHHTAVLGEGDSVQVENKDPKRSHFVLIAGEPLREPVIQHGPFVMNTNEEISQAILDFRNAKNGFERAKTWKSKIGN
active: [1] -0.338
inactive: filanesib 0.015 | zotarolimus 0.011 | idasanutlin 0.033 | alisertib -0.038 | [2] 0.085 | gefitinib 0.061 | [3] 0.011 | lapatinib 0.018 | pictilisib 0.077 | [4] 0.004 | crizotinib 0.042 | [5] 0.019 | [6] -0.085 | duvelisib 0.013 | gandotinib 0.048 | tozasertib 0.027 | [7] 0.057 | doramapimod 0.095 | ispinesib 0.045

POLR2A (UniProt P24928)
active: [2] 0.258 | gandotinib 0.321
inactive: [1] -0.005 | filanesib -0.021 | zotarolimus -0.026 | idasanutlin -0.054 | alisertib 0.001 | gefitinib 0.015 | [3] 0.042 | lapatinib 0 | pictilisib 0.05 | [4] 0.027 | crizotinib 0.231 | [5] 0.049 | [6] 0.21 | duvelisib 0.06 | tozasertib -0.026 | [7] 0.023 | doramapimod -0.009 | ispinesib 0.006

PRKCG (UniProt P05129)
inactive: [1] -0.071 | filanesib 0.019 | zotarolimus 0.118 | idasanutlin -0.011 | alisertib -0.01 | [2] 0.098 | gefitinib -0.025 | [3] -0.17 | lapatinib 0.055 | pictilisib 0.113 | [4] 0.078 | crizotinib -0.005 | [5] 0.188 | [6] 0.028 | duvelisib 0.244 | gandotinib -0.149 | tozasertib -0.04 | [7] 0.11 | doramapimod -0.029 | ispinesib 0

PCLAF (UniProt Q15004)
Chain of UniProt Q15004 (Q15004 whole entry, looked up): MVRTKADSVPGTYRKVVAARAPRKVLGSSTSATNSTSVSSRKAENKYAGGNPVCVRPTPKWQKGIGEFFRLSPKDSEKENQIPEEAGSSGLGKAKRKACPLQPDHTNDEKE
inactive: [1] -0.115 | filanesib 0.158 | zotarolimus -0.172 | idasanutlin 0.066 | alisertib -0.035 | [2] -0.018 | gefitinib -0.057 | [3] -0.162 | lapatinib 0.033 | pictilisib -0.015 | [4] -0.175 | crizotinib 0.027 | [5] -0.19 | [6] 0.052 | duvelisib -0.022 | gandotinib -0.07 | tozasertib -0.03 | [7] -0.097 | doramapimod 0.022 | ispinesib 0.079

PSMD13 (UniProt Q9UNM6)
Chain of UniProt Q9UNM6 (Q9UNM6 whole entry, looked up): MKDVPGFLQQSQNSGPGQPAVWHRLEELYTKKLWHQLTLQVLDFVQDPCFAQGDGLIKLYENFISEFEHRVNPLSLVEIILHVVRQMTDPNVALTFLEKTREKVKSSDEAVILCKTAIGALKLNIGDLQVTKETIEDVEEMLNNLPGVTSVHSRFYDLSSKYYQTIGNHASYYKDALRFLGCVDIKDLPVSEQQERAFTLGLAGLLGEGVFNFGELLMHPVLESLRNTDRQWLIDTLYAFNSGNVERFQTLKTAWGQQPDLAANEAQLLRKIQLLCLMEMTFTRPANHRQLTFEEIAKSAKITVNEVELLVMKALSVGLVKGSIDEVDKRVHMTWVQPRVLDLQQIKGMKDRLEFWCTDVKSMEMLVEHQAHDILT
inactive: [1] -0.127 | filanesib 0.095 | zotarolimus 0.009 | idasanutlin -0.054 | alisertib -0.04 | [2] -0.025 | gefitinib -0.026 | [3] -0.05 | lapatinib 0.038 | pictilisib -0.01 | [4] 0.048 | crizotinib 0.008 | [5] -0.012 | [6] 0.092 | duvelisib -0.028 | gandotinib -0.016 | tozasertib 0.062 | [7] 0.052 | doramapimod 0.026 | ispinesib -0.008

PTDSS1 (UniProt P48651)
inactive: [1] -0.015 | filanesib 0.075 | zotarolimus 0.053 | idasanutlin 0.124 | alisertib -0.098 | [2] -0.071 | gefitinib 0.041 | [3] -0.012 | lapatinib 0.04 | pictilisib -0.098 | [4] -0.029 | crizotinib -0.141 | [5] -0.05 | [6] 0.209 | duvelisib -0.225 | gandotinib -0.039 | tozasertib -0.048 | [7] 0.105 | doramapimod 0.151 | ispinesib -0.326
